# Results published in ChEMBL document CHEMBL1961873, “Compounds: GSK PKIS; Assays: Nanosyn kinase panel” (2012).
# Assays:
# [1] = target: Sphingosine kinase 1 (Homo sapiens) (UniProt Q9NYA1); settings: at 1 µM;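 note: mean SPHK1 inhibition value reported from the GSK PKIS kinase panel screen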
# [2] = target: T1, Sphingosine kinase 2 (Homo sapiens) (UniProt Q9NRA0); settings: at 0.1 µM
# T1 sequence (whole entry): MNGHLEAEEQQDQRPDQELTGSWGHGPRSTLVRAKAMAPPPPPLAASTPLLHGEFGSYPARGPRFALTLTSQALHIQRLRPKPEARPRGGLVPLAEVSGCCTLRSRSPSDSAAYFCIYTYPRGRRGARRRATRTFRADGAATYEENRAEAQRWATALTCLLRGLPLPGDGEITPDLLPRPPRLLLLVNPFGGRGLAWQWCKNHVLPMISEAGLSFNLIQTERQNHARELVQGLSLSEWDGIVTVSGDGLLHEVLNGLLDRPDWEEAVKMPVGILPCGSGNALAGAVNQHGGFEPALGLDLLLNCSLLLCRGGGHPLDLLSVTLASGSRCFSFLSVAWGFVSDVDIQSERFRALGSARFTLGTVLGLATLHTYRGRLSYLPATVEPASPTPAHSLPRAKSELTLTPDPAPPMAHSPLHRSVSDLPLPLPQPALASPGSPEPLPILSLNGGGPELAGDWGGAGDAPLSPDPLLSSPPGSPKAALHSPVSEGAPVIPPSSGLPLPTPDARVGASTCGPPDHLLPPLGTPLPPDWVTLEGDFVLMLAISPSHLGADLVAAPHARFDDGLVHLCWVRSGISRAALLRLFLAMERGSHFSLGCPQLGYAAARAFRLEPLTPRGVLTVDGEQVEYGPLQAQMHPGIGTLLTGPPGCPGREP
# [3] = target: T1, Sphingosine kinase 2 (Homo sapiens); settings: at 1 µM
# [4] = target: Casein kinase II subunit alpha (Homo sapiens) (UniProt P68400); settings: at 0.1 µM
# [5] = target: Casein kinase II subunit alpha (Homo sapiens) (UniProt P68400); settings: at 1 µM
# [6] = target: T2, Inhibitor of nuclear factor kappa-B kinase subunit alpha (Homo sapiens) (UniProt O15111); settings: at 0.1 µM
# T2 sequence (whole entry): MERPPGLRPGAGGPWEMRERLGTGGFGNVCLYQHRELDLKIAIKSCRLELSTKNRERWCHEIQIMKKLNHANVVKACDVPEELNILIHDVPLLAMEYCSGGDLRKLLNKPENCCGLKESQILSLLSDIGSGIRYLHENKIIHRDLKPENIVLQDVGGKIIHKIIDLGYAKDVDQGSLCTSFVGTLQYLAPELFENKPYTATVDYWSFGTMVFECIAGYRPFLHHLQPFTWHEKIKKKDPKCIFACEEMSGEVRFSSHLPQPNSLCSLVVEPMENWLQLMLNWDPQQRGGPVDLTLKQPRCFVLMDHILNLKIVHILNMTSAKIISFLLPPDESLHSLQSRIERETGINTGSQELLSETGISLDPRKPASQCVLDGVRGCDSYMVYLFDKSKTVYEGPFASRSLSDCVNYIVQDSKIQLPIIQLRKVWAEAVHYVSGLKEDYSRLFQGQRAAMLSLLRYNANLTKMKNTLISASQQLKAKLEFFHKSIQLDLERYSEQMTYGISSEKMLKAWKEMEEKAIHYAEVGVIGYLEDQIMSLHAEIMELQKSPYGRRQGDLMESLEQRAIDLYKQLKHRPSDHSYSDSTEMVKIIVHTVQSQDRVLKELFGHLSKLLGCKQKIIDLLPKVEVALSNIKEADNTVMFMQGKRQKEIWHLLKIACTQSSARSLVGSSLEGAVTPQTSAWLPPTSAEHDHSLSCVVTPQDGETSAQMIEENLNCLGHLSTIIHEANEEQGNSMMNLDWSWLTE
# [7] = target: T2, Inhibitor of nuclear factor kappa-B kinase subunit alpha (Homo sapiens); settings: at 1 µM
# [8] = target: T3, Inhibitor of nuclear factor kappa-B kinase subunit beta (Homo sapiens) (UniProt O14920); settings: at 0.1 µM
# T3 sequence (whole entry): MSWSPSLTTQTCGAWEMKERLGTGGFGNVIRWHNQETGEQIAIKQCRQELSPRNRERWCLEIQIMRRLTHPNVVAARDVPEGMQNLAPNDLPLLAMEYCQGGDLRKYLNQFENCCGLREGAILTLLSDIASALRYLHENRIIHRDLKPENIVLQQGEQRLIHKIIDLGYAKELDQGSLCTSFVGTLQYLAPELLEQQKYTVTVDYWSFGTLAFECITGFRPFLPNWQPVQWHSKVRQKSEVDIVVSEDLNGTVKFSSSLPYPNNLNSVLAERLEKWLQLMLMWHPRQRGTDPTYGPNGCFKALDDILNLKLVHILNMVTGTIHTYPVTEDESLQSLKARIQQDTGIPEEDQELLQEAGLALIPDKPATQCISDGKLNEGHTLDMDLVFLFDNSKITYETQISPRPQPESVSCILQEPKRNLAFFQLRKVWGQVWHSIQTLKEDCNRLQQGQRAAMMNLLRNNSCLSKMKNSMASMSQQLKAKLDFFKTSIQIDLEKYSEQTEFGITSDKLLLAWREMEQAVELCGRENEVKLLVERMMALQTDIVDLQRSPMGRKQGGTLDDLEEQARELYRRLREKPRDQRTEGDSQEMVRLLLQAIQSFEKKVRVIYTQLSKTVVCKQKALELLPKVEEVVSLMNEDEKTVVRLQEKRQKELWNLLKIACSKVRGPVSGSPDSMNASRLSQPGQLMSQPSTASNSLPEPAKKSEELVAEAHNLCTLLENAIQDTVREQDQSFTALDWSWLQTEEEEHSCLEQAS
# [9] = target: T3, Inhibitor of nuclear factor kappa-B kinase subunit beta (Homo sapiens); settings: at 1 µM
# [10] = target: T4, Inhibitor of nuclear factor kappa-B kinase subunit epsilon (Homo sapiens) (UniProt Q14164); settings: at 0.1 µM
# T4 sequence (whole entry): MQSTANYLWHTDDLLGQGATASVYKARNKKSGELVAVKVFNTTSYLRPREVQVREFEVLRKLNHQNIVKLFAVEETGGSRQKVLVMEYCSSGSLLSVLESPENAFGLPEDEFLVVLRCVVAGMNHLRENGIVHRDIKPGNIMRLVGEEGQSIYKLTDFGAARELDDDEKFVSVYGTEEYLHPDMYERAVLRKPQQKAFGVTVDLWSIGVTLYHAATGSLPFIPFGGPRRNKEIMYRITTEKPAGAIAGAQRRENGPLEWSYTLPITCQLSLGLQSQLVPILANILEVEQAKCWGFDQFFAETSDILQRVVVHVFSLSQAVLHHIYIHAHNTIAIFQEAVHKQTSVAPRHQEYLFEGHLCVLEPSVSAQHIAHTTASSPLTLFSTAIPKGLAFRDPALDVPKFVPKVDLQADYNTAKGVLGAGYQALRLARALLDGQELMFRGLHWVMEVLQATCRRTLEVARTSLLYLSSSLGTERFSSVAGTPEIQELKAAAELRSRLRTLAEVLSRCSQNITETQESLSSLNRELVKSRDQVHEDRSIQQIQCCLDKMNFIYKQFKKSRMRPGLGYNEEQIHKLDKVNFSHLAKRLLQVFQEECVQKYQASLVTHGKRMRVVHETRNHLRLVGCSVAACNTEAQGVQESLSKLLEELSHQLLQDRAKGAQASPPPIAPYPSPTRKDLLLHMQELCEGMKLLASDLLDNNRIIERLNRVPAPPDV
# [11] = target: T4, Inhibitor of nuclear factor kappa-B kinase subunit epsilon (Homo sapiens); settings: at 1 µM
# [12] = target: T5, Serine/threonine-protein kinase Nek1 (Homo sapiens) (UniProt Q96PY6); settings: at 0.1 µM
# T5 sequence (whole entry): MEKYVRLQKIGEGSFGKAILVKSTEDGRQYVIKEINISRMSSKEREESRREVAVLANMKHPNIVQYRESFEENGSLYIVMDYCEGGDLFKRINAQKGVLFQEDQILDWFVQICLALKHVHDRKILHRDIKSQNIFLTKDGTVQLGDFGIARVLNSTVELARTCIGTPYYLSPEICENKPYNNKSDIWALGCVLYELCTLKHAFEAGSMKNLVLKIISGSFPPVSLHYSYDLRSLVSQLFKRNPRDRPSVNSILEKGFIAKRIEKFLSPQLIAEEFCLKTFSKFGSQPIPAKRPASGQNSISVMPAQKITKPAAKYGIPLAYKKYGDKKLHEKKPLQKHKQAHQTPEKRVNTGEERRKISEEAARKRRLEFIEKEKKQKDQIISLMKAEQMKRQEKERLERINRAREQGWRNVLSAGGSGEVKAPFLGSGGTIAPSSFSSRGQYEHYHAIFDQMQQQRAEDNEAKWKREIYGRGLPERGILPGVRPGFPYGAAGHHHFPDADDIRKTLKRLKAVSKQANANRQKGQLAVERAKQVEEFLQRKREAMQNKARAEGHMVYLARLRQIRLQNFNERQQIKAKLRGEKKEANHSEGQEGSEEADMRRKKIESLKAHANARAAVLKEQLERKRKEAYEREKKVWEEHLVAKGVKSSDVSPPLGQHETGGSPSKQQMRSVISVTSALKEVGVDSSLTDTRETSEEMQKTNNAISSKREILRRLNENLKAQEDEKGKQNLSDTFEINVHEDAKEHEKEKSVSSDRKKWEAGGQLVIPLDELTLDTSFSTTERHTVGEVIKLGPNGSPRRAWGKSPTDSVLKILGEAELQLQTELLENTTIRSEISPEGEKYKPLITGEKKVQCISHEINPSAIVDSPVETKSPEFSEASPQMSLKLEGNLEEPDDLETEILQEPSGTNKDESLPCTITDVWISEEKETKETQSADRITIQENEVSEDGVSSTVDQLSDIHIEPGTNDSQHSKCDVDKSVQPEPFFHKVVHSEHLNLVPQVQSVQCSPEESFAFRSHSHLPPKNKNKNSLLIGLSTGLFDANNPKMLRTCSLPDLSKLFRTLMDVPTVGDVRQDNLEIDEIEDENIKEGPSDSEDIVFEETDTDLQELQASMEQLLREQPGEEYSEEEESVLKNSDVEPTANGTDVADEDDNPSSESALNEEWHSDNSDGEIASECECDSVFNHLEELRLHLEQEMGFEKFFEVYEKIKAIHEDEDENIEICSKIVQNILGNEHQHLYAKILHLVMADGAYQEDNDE
# [13] = target: T5, Serine/threonine-protein kinase Nek1 (Homo sapiens); settings: at 1 µM
# [14] = target: T6, Serine/threonine-protein kinase Nek2 (Homo sapiens) (UniProt P51955); settings: at 0.1 µM
# T6 sequence (whole entry): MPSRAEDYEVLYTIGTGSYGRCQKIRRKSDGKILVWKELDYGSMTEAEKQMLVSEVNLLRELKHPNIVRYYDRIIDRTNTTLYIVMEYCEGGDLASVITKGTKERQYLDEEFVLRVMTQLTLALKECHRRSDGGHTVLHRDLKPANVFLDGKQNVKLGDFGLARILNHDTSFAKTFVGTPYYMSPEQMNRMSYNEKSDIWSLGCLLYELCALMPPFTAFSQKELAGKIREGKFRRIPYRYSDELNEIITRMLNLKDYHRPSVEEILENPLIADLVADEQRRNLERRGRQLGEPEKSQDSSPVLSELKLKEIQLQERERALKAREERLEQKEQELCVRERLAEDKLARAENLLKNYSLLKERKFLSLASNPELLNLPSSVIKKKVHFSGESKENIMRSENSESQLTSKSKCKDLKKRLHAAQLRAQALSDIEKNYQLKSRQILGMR
# [15] = target: T6, Serine/threonine-protein kinase Nek2 (Homo sapiens); settings: at 1 µM
# [16] = target: Serine/threonine-protein kinase Nek6 (Homo sapiens) (UniProt Q9HC98); settings: at 0.1 µM
# [17] = target: Serine/threonine-protein kinase Nek6 (Homo sapiens) (UniProt Q9HC98); settings: at 1 µM
# [18] = target: Serine/threonine-protein kinase Nek7 (Homo sapiens) (UniProt Q8TDX7); settings: at 0.1 µM
# [19] = target: Serine/threonine-protein kinase Nek7 (Homo sapiens) (UniProt Q8TDX7); settings: at 1 µM
# [20] = target: T7, Serine/threonine-protein kinase Nek9 (Homo sapiens) (UniProt Q8TD19); settings: at 0.1 µM;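 note: reported value is the mean percent inhibition of NEK9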
# T7 sequence (whole entry): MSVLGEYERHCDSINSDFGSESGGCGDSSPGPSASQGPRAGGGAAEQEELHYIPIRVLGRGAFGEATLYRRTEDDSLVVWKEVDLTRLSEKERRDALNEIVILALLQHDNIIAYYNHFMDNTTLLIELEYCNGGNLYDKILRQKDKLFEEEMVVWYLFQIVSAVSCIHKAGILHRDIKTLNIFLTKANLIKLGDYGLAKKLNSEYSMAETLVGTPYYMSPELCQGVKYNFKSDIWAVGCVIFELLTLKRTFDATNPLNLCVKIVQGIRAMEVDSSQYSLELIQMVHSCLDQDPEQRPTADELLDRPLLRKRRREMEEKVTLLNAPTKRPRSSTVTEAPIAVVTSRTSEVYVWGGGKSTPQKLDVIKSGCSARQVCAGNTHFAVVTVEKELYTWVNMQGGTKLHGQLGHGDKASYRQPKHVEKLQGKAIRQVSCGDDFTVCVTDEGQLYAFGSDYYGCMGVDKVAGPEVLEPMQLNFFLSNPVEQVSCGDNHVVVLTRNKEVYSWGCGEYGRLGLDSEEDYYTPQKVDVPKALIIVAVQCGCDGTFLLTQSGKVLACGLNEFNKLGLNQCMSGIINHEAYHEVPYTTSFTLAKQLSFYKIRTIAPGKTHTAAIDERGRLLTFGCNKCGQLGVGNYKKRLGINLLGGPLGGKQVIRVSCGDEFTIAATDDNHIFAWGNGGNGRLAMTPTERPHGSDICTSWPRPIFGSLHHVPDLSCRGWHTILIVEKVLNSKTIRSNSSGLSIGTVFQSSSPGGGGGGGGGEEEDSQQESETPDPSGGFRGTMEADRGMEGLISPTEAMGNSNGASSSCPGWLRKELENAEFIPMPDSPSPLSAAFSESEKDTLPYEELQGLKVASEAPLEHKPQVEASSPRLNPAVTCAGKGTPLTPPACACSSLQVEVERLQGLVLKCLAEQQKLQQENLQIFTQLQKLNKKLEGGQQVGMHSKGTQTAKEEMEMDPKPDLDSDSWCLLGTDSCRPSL
# Casein kinase II subunit alpha (Homo sapiens), sequence (P68400 whole entry, looked up): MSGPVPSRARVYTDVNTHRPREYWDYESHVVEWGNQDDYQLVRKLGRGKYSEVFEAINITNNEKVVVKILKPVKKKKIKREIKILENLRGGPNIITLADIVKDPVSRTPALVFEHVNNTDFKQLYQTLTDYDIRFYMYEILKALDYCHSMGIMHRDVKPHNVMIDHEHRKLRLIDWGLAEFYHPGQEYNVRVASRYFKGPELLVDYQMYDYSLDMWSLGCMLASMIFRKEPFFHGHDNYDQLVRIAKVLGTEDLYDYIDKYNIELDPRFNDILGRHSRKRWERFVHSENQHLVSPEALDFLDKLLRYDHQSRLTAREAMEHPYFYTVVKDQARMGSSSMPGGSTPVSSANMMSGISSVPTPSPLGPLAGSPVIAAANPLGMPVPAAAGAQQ
# Serine/threonine-protein kinase Nek7 (Homo sapiens), sequence (Q8TDX7 whole entry, looked up): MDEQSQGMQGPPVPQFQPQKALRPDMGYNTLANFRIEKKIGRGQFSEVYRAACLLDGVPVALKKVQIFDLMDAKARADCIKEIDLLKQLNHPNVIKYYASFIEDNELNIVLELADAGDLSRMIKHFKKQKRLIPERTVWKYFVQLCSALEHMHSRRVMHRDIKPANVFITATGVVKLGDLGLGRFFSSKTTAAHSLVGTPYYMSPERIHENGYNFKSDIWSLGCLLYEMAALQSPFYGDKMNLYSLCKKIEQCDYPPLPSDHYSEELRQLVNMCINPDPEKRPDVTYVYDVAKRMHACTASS
# Serine/threonine-protein kinase Nek6 (Homo sapiens), sequence (Q9HC98 whole entry): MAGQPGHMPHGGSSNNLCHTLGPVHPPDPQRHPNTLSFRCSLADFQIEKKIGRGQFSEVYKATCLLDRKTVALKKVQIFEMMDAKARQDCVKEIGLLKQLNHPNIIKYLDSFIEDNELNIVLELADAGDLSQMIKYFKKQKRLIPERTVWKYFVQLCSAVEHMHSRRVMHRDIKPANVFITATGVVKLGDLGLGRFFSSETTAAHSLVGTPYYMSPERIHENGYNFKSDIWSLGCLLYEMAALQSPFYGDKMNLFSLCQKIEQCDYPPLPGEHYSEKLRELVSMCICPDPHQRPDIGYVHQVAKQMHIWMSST
# Sphingosine kinase 1 (Homo sapiens), sequence (Q9NYA1 whole entry): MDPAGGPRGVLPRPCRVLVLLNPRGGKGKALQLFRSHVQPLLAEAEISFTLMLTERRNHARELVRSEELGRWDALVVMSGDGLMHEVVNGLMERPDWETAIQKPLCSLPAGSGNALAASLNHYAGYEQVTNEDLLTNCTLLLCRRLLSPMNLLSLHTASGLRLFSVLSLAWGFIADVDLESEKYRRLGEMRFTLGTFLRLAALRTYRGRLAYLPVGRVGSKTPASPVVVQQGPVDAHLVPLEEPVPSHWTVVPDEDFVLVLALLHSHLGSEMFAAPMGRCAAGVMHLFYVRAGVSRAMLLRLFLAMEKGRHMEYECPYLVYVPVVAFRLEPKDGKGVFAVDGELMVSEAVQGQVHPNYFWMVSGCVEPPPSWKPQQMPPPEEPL
compound,measurement,setting,value
C[C@@H](Oc1cc(-n2cnc3ccc(OC[C@@H](O)CO)cc32)sc1C(N)=O)c1ccccc1Cl,inhibition,[1],0.3%
same,inhibition,[2],0%
same,inhibition,[3],0.27%
same,inhibition,[4],1.09%
same,inhibition,[5],10.2%
same,inhibition,[6],-0.83%
same,inhibition,[7],-3.48%
same,inhibition,[8],-3.56%
same,inhibition,[9],-1.92%
same,inhibition,[10],-2.16%
same,inhibition,[11],-0.86%
same,inhibition,[12],13.6%
same,inhibition,[13],55%
same,inhibition,[14],3.01%
same,inhibition,[15],19.7%
same,inhibition,[16],-1.54%
same,inhibition,[17],-3.82%
same,inhibition,[18],0.63%
same,inhibition,[19],0.36%
same,inhibition,[20],62.4%
